The structures appear in SMILES notation. About 2,100 (0.66%) of roughly 320,000 compounds were called active. Not shown: some 53% with an inconclusive outcome. The call rests on the fitted dose curve; in most records, active means well fitted inhibition curve with a large enough effect in the signal ratio, with a control signal flat (not every such curve was filed as active); inconclusive means small, poorly fitted or top-dose-only effect, or effect the other way, or a change in a side signal; inactive means flat fitted curve, though single readings scatter; the % refers to the signal ratio. The sample as a whole holds a higher share of actives than the screen did.
Potency means the concentration at half of the fitted maximal effect.

This experiment in a line: qHTS Assay for Lipid Storage Modulators in Drosophila S3 Cells.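 On cell number change: cells counted by Cell Tracker Red CMTPX staining in the red channel.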 On lipid storage change, negative = inhibition: on the % scale 0 is the no-effect control and ±100 the full control effect. Particulars: BODIPY lipid droplet fluorescence, 18-24 h, cells fed with added oleic acid; cell number change: measured here: cell count max response; series mostly up to 46.1 µM; lipid storage change, negative = inhibition: at the top concentration. From the text: NIH Molecular Libraries Probe Production Centers Network [MLPCN] NIH Chemical Genomics Center [NCGC] MLPCN Grant: 1 R03 MH085686-01 Assay Submitter (PI): Beller, Mathias; Max-Planck-Institut fur Biophysikalische Chemie NCGC Assay Overview: Storing lipids as a reservoir for energy or the anabolism of elementary metabolites is a common feature of probably all cells and is conserved from bacteria to humans. The universal cellular lipid storage organelle is the so-called lipid storage droplet (LD). Although ubiquitous, LDs share a simple structure composed of a hydrophobic core that harbors the storage lipids, which is shielded by a droplet-specific phospholipid monolayer to which proteins are attached. The current model of LD biogenesis involves an incorporation of the lipid core into the membrane leaflets of the endoplasmic reticulum (ER) followed by a subsequent budding-like maturation of a LD, which ultimately pinches off. Once released, LD volume can increase by localized lipogenesis or fusion of existing droplet. Storage lipids are re-mobilized enzymatically by lipase activity. Lipase regulation in the adipocyte is heavily studied and involves multiple components including catecholamine signaling, the LD-associated proteins Perilipin and comparative gene identification (CGI-58) and at least two lipases named hormone sensitive lipase (HSL) and adipocyte triglyceride lipase (ATGL). LD regulation outside of the adipocyte is poorly understood and only few components are known. However, there is an urgent need to learn more about ectopic fat depots as mislocalized storage of lipids, for example in the liver or muscle, is an eminent health problem associated with insulin resistance or the metabolic syndrome. We developed a laser-scanning cytometer assay to enable 1,536-well screening and combined the results of the small molecules screen with an RNAi database based on lipid storage.
Triacsin C (Sigma-Aldrich T-4540), an inhibitor of long-chain fatty acyl CoA synthetase that blocks synthesis of triglycerides, was used as a positive control for lipid under-storage. A total of 23 nL of compound solution of different concentrations were transferred to the assay plates using a Kalypsys pin tool equipped with a 1,536-pin array containing 10-nL slotted pins (FP1S10, 0.457-mm diameter, 50.8 mm long; V&P Scientific). One microliter of oleic acid (400 uM) was added, and the plate was lidded with stainless steel rubber gasket lined lids containing pinholes. […] Fluorescence was detected by excitation of the fluorophores with a 488-nm laser on an Acumen Explorer (TTP Lab Tech). The total intensity in channel 2 (500-530 nm) reflected lipid droplet accumulation. Cells were detected using channel 3 (575-640 nm) with 5-um width and 100-um depth filters. The ratio of the number of objects in PMT channel 2 over the number of objects in PMT channel 3 was also calculated. Percent activity was computed relative to an internal control (100% inhibited lipid droplet deposition due to the presence of 20 uM Triacsin C), which was added to 32 wells/plate.
(qHTS replaces the single test concentration by a dilution series.)
As for `CCNc1nc(N)nc(-c2cc(Cl)ccc2OC)n1`, the Potency was 3.66 µM (active) and the cell number change was -11.6%.
As to `COc1ccc(S(=O)(=O)N(C)CC(=O)Nc2ccc3c(c2)OCO3)cc1`, the outcome was inactive and the cell number change worked out at -1.44%.
The corresponding values for `C=CCN(C(=O)c1csnn1)C(C(=O)NC1CCCC1)c1ccc(Cl)cc1` (stereo not drawn) are “inactive” and -41%.
Take `CCCN1CCN(C(=O)c2noc3c2COc2ccc(C)cc2-3)CC1`: the “lipid storage change, negative = inhibition” value is -30.8% (inactive) and the cell number change was determined as -19.6%.
On the same counts, the results for `N#Cc1cccc(NC(=O)COc2ccc(-n3ccnc3)cc2)c1` are 14.6% (inactive) and -13.2%.
Regarding `Cc1cc(NC(=O)c2cc([N+](=O)[O-])cc([N+](=O)[O-])c2C)no1`, the “lipid storage change, negative = inhibition” value was -8.89% (inactive) and the cell number change was determined as 11.7%.
With `CCOC(=O)c1cc(CC)sc1NC(=O)CN1CCN(C(=O)C2CCCO2)CC1` (stereo not drawn), the compound was classed as inactive and the cell number change was found to be -6.11%.
Take `O=c1[nH]c2ccccc2nc1Cc1ccccc1`: the “lipid storage change, negative = inhibition” value is 10.2% (inactive) and the cell number change is -29.6%.
As to `CN(C)C(CNC(=O)c1cc(S(=O)(=O)N(C)c2ccc(F)cc2)ccc1Cl)c1ccco1` (stereo not drawn), the “lipid storage change, negative = inhibition” value was 19.2% (inactive).
For `CC(=O)c1cccc(NC(=O)c2cc(C)no2)c1`, the “lipid storage change, negative = inhibition” value is 1.89% (inactive) and the cell number change was 5.99%.
`CCCCCCCCCCOC(=O)C[N+](C)(C)C/C=C(/C)Cl`: the Potency is 2.06 µM (active) and the cell number change amounted to -24.8%.
With `O=C(C1CCN(S(=O)(=O)N2CCOCC2)CC1)N1CCN(Cc2ccc3c(c2)OCO3)CC1`, the “lipid storage change, negative = inhibition” value is 11.7% (inactive) and the cell number change was -10.4%.
In the case of `Cc1ccccc1NC(=O)c1sc(Cl)nc1C`, the “lipid storage change, negative = inhibition” value was 11.6% (inactive).
Turning to `COc1cccc(-c2ccc(C#N)c(SCC(=O)NCc3ccco3)n2)c1`, the “lipid storage change, negative = inhibition” value is -1.45% (inactive) and the cell number change was 0.401%.
As for `Cc1cccc(NC(=O)CCNC(=O)c2ccccc2Cl)n1`, the compound was classed as inactive.
Consider `O=C(CCNS(=O)(=O)c1ccccc1F)N1CCN(C(c2ccccc2)c2ccccc2)CC1`, for which the Potency was 23.1 µM (active).
With `O=C(OCCc1cc2ccccc2c(=O)o1)c1cccc(Br)c1`, the Potency is 0.13 µM (active) and the cell number change came to -23.3%.
With `COc1ccc(-c2csc(NC(=O)CN3C(=O)C4CCCCC4C3=O)n2)c(OC)c1` (stereo not drawn), the “lipid storage change, negative = inhibition” value was -15.1% (inactive) and the cell number change is -28.9%.
The corresponding values for `Cc1cc(NC(=O)c2ccc(C)c([N+](=O)[O-])c2)no1` are -0.109% (inactive) and 0.478%.
The corresponding values for `CCn1c(=O)c2cc(C(=O)NCC(OC)OC)sc2c2ccccc21` are -0.615% (inactive) and 25.4%.
As for `CCN(CC)C(=O)Oc1ccc(Cl)c2cccnc12`, the “lipid storage change, negative = inhibition” value was 4.69% (inactive) and the cell number change was -13.1%.
For `COc1cc(C(=O)NC2CC(C)(C)Cc3c2cnn3-c2ccccc2)cc(OC)c1OC` (stereo not drawn), the “lipid storage change, negative = inhibition” value is 6.07% (inactive) and the cell number change worked out at 9.79%.
As to `CCN(CC)CCn1c(=N)n(CC(O)c2ccco2)c2ccccc21` (stereo not drawn), the “lipid storage change, negative = inhibition” value was -0.632% (inactive) and the cell number change turned out to be 6.57%.
As to `Cc1ccc(N2C(=O)C(Cl)=C(N3CCOCC3)C2=O)c(C)c1`, the result was inactive and the cell number change is -6.56%.
Regarding `CC(C)c1cc(C(=O)N2CCCC(C(=O)c3ccc4ccccc4c3)C2)on1` (stereo not drawn), the “lipid storage change, negative = inhibition” value was 6.79% (inactive).
As to `Cc1cccc(C)c1NC(=S)NCCCN1CCCC1=O`, the Potency is 0.461 µM (active) and the cell number change amounted to -0.836%.
As to `COc1cccc(NC(=S)N2CCN(C(c3ccccc3)c3ccccc3)CC2)c1`, the “lipid storage change, negative = inhibition” value was 17% (inactive).
In the case of `Cc1ccc(S(=O)(=O)c2c(O)c3ccc(C(=O)O)cc3[nH]c2=O)cc1`, the Potency is 11.6 µM (active) and the cell number change is -5.9%.
`Oc1ccc(/C=N/NC2=NCCCCC2)cc1`: the Potency is 9.2 µM (active) and the cell number change is 1.27%.
For the compound `Cc1c(CC(=O)N2CCC(C(N)=O)CC2)c(=O)oc2cc3c(cc12)CCC1(CCCCC1)O3`, the Potency is 13 µM (active) and the cell number change was found to be -23.7%.
The corresponding values for `O=C(C1=C(O)C(=O)N(CC2CCCO2)C1c1cccc(Cl)c1)c1ccco1` (stereo not drawn) are 0.82 µM (active) and -5.86%.
In the case of `Cc1cc(NC(=O)CCC(=O)N(CC(=O)NCC2CCCO2)c2ccc(Cl)c(Cl)c2)no1` (stereo not drawn), the compound was classed as inactive and the cell number change came to 10.4%.
As to `CC(C)NCC(O)COCCOc1ccc(Br)cc1` (stereo not drawn), the “lipid storage change, negative = inhibition” value was 0.83% (inactive) and the cell number change turned out to be 23.8%.
Regarding `CC(=O)CSc1cc(-c2ccccc2)nc2ncnn12`, the “lipid storage change, negative = inhibition” value is 1.07% (inactive) and the cell number change was -21.4%.
Turning to `COc1cccc(C2/C(=C(/O)c3ccc4c(c3)OCO4)C(=O)C(=O)N2CCN2CCOCC2)c1` (stereo not drawn), the “lipid storage change, negative = inhibition” value was -7.15% (inactive) and the cell number change stood at 25.8%.
With `CC(C)(C)c1cc(OS(C)(=O)=O)ccc1O`, the “lipid storage change, negative = inhibition” value is 9.4% (inactive) and the cell number change is -0.646%.
For `Cc1cc(C)n2c(SCC(C)C)nnc2n1`, the compound was classed as inactive and the cell number change is -0.577%.
In the case of `Cc1ccc2occ(/C=N/NC(=O)c3ccccc3O)c(=O)c2c1`, the “lipid storage change, negative = inhibition” value was -9.35% (inactive) and the cell number change is 1.16%.
On the same counts, the results for `O=C1CC(c2ccc3c(c2)OCCO3)Oc2ccccc21` (stereo not drawn) are 9.86% (inactive) and 8.06%.
The corresponding values for `CCCCNCCCOc1ccc(C)cc1Br` are -0.0338% (inactive) and 10%.
On the same counts, the results for `O=C(NCc1ccncc1)c1ccc(Cl)c(S(=O)(=O)N2CCOCC2)c1` are 9.55% (inactive) and 18.6%.
Turning to `CC(=O)N1CC(C)Sc2ccc(S(=O)(=O)NCc3ccc(Cl)cc3)cc21` (stereo not drawn), the “lipid storage change, negative = inhibition” value was 20.2% (inactive) and the cell number change is 17.6%.
For `Cc1ccccc1NC(=O)c1ccc2ccccc2c1`, the “lipid storage change, negative = inhibition” value is 5.74% (inactive) and the cell number change is 14.2%.
As for `Cc1ccc(S(=O)(=O)NC(C)c2ccccc2)cc1[N+](=O)[O-]` (stereo not drawn), the result was inactive and the cell number change was determined as -16.5%.
For `CC(C)(C)C(=O)COC(=O)c1cc(S(=O)(=O)N2CCCCC2)ccc1N1CCOCC1`, the cell number change turned out to be -8.75% and the lipid storage change, negative = inhibition was -21.4% [at 0.0737 µM] (inactive).
As to `Cc1ccc(S(=O)(=O)N2CCc3c2cc([N+](=O)[O-])cc3[N+](=O)[O-])cc1`, the “lipid storage change, negative = inhibition” value is 9.86% (inactive) and the cell number change was determined as 25.6%.
As for `CCCN(c1ccccc1F)S(=O)(=O)c1cc(-c2cc(C)no2)ccc1OC`, the Potency was 4.61 µM (active) and the cell number change stood at -29.5%.

Source of the values: PubChem BioAssay AID2685 (National Center for Advancing Translational Sciences (NCATS), 2010).
